Unmarked numbers belong to inactive results. No rule for the calls is given here.
Test system: HIV-1 nucleocapsid protein NCp7 (binding to TG oligonucleotide)
Test: HIV Nucleocapsid (AID 346);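 also: potency is for inhibitors that block NC binding and lower polarization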
Conditions: HIV-1 NC / fluorescein-TGTGTGTG probe, fluorescence polarization
Procedure, shortened: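 NCp7 100 nM + fluorescein TG4xF 10 nM; Hepes pH 7.5/250mM NaCl/1uM ZnCl2/0.004% PEG 20000; 1 hr RT; FP, 45 s exposure; oligo-only wells as negative control.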
Potency is read from the fitted curve at half-maximal effect.

Question: Which Potency does the source give for `COc1cccc(-c2nc(NCCc3c[nH]c4ccc(OC)cc34)c3ccccc3n2)c1` here?
Answer: > 20 µM

Question: Which Potency does the source give for `COc1ccc(-n2c(=O)c(-c3cc(F)cc(F)c3)nc3cnc(N4CCOCC4)nc32)cc1` here?
Answer: > 20 µM

Question: How did the Potency turn out when `COc1ccccc1CNc1ncnc2ccc(-c3ccccc3C#N)cc12` was run?
Answer: > 20 µM

Question: For `CN(C)c1ncc2ncc(=O)n(C[C@H]3CCCO3)c2n1`, which Potency is on record?
Answer: > 20 µM

Question: Which Potency does the source give for `COCCn1c(=O)c(CCc2ccccc2)nc2cnc(Oc3cccc(Cl)c3)nc21` here?
Answer: > 20 µM

Question: How did the Potency turn out when `Cc1cnc(CNc2nc(-c3ccccc3C(F)(F)F)nc3ccccc23)cn1` was run?
Answer: > 20 µM

Question: How did the Potency turn out when `O=C(Nc1ccccc1)N1CC[C@@]2(CCCN(C(=O)c3ccncc3)C2)C1` was run?
Answer: > 20 µM

Question: For `COc1ccc(Oc2ncc3nc(-c4cc(F)cc(F)c4)c(=O)n(C[C@H]4CCCO4)c3n2)cc1`, which Potency is on record?
Answer: > 20 µM

Question: With `CNc1ccnc(-c2ccccc2OC)n1` as the compound, how does the Potency read?
Answer: > 20 µM

Question: `CNc1nc(-c2ccccc2CN(C)C)nc2ccccc12` was tested. Which Potency did it give?
Answer: > 20 µM

Question: Which Potency does the source give for `CN(C)Cc1ccccc1-c1nc(NCc2ccccc2)c2ccccc2n1` here?
Answer: > 20 µM

Question: With `COc1ccc(-n2c(=O)cnc3cnc(Oc4cccc(Cl)c4)nc32)cc1` as the compound, how does the Potency read?
Answer: > 20 µM

Question: `CCNc1ncc2nc(C)c(=O)n(C)c2n1` was tested. Which Potency did it give?
Answer: > 20 µM

Question: For `COc1cccc(-c2nc(NCc3cccnc3)c3ccccc3n2)c1`, which Potency is on record?
Answer: > 20 µM

Question: Which Potency does the source give for `CNc1nc(-c2ccc3c(c2)OCO3)nc2ccccc12` here?
Answer: > 20 µM

Question: How did the Potency turn out when `COC(=O)N1CCC[C@@]2(CCN(c3ncccn3)C2)C1` was run?
Answer: > 20 µM

Question: With `COCC(=O)N1CCC2(CC1)CCN(c1cccc(-c3ccccc3)c1)CC2` as the compound, how does the Potency read?
Answer: > 20 µM

Question: `CN(C)c1ncc2nc(-c3ccc(F)cc3)c(=O)n(CCC#N)c2n1` was tested. Which Potency did it give?
Answer: > 4 µM

Question: With `COc1ccccc1CNc1cc(-c2ccccc2Cl)ncn1` as the compound, how does the Potency read?
Answer: > 20 µM

Question: `Cc1cccc(CNc2cc(-c3ccccc3C)ncn2)c1` was tested. Which Potency did it give?
Answer: > 20 µM

Question: With `COc1ccccc1CNc1ncncc1-c1cccc(C#N)c1` as the compound, how does the Potency read?
Answer: > 20 µM

Question: For `Cc1cnc(CNc2ncncc2-c2ccccc2C(F)(F)F)cn1`, which Potency is on record?
Answer: > 20 µM

Question: For `COc1ccc(CNc2ncnc3ccc(-c4ccccc4OC)cc23)c(OC)c1`, which Potency is on record?
Answer: > 20 µM

Question: For `O=c1c(-c2cccc(Cl)c2)nc2cncnc2n1Cc1ccccc1Cl`, which Potency is on record?
Answer: > 20 µM

Reference: PubChem BioAssay (NCATS)
